Laboratory results: PubChem BioAssay (NCI)
Compounds without any hit were thinned out: in the full panel of roughly 83,000, 20% have a hit.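 Treatment: one concentration, 48 hours, 96-well format. Scoring: percent growth, with anything below 10 considered active.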 A number with no mark means an inactive call. Activity calls are given as the source filed them.

The compounds below were run on MOLT-4 leukemia (assay: NCI-60 one-dose screen, 48 h (100 = growth as untreated, 0 = no growth, -100 = all killed)). Conditions: 10 µM unless noted.
Procedure: Growth inhibition of the MOLT-4 human tumor cell line is measured as a screen for anti-cancer activity. Cells are grown in 96 well plates and exposed to the test compound for 48 hours. Compounds are tested at a single concentration, which is 10^-5 M for most compounds. The reported endpoint is percent growth (GI% or GIPRCNT), where numbers from 0 - 100% represent growth inhibition, and numbers from -100% - 0 represent cell death. For example, a value of 40 represents 60% growth inhibition. A value of 0 means no net growth occurred over the course of the experiment. A value of -40 indicates 40% of cells at the beginning of the experiment died by the end of the experiment. A value of -100 means all cells are dead at the end of the experiment.
NCI-60 Human Tumor Cell Lines Screen was performed using the standard one-dose NCI protocol, which is described in more detail at https://dtp.cancer.gov/discovery_development/nci-60/default.htm.
Compounds with GIPRCNT values below 10 were considered active. Activity score was based on GIPRCNT using the following formula: […]
Score is 0 for GIPRCNT values of 100 or above, 50 for GIPRCNT values of 0, and 100 for GIPRCNT values of -100.

| SMILES | growth |
| --- | --- |
| Oc1cccc2ccc(-c3nnc(SCc4ccc(O)c5ncccc45)o3)nc12 | 17.4% |
| O=C(CCn1c[n+](CC(=O)c2ccc(-c3ccccc3)cc2)c2ccccc21)Nc1cccc2cccnc12 | 47.9% |
| COc1ccccc1-n1cc(C#N)c(N)c1C(=O)c1ccc(Br)cc1 | 61.4% |
| Nc1nc(N)c2c(n1)NC(c1ccc(Cl)cc1)CC(c1ccc(Nc3nc(NCCO)nc(N4CCOCC4)n3)cc1)=N2 (stereo not given) | 45.5% |
| COc1cccc(/C=C(/C)c2ccc3cccc(OC)c3[o+]2)c1O | 92% |
| C#CCn1cccc1CNc1ccc(OC)cc1 | -29.5% (active) |
| CS(=O)(=O)Nc1cc(-c2ccc3ncc(C#N)c(NCc4ccccc4)c3c2)cnc1Cl | -25.6% (active) |
| COc1cc(-c2nn(C(C)(C)C)cc2-c2ccnc(NCCCNS(=O)(=O)c3ccc(Cl)cc3)n2)ccc1Cl | 31% |
| COc1cc(OC)c(/C=C/S(=O)(=O)Cc2ccc(OC)c(NCC(=O)NO)c2)c(OC)c1 | 16.5% |
| NS(=O)(=O)c1ccc(Nc2nc(Nc3ccccc3)nc3nnc(SCC(=O)NC4CCCCC4)n23)cc1 | 101% |
| CCCCCc1ccc(S(=O)(=O)Nc2cccc(-c3csc(NC(=O)CN4CCN(C)CC4)n3)c2)cc1 | 20.8% |
| N/C(=N\C(N)=N\c1nc2ccccc2s1)c1ccncc1Cl | 23.9% |
| NC(N)=Nc1ccc(Oc2ccc(Nc3ccc(Cl)c(C(F)(F)F)c3)cc2)cc1 | 18.5% |
| O=C(NCCN1CCCC1)c1ccc(-c2nc3ccc4[nH]ncc4c3c3c2CCCC3)cc1 | -26% (active) |
| COc1c(N2CC3CCCNC3C2)c(F)cc2c(=O)c(C(=O)N/N=C/c3ccc(N(C)C)cc3)cn(C3CC3)c12 (stereo not given) | 29.5% |
| O=C(NNc1nc2cc(F)c(F)cc2n2c(CN3CC4CNCC4C3)ccc12)c1ncccn1 (stereo not given) | -6.62% (active) |
| CCNC(=O)N1CCc2cc(OC)c(OCCc3ccc(OC)cc3)cc2C1c1ccc(Cl)cc1C (stereo not given) | 23.6% |
| COc1ccc2c(c1)c(CC(=O)[Se]CC#N)c(C)n2C(=O)c1ccc(Cl)cc1 | 10.8% |
| COc1ccc2c(c1)c(CC(=O)[Se]CCC#N)c(C)n2C(=O)c1ccc(Cl)cc1 | 0.134% (active) |
| NC(=O)c1cccc(-n2ccc3cc(NC(=O)Nc4ccc(N5CCOCC5)c(C(F)(F)F)c4)ccc32)n1 | -38.9% (active) |

| SMILES | growth |
| --- | --- |
| Nc1ccccc1NC(=O)c1ccc(NC(=O)C/C=C/c2cccnc2)cc1 | 31.1% |
| COc1cc(-c2nc(-c3ccccc3)[nH]c2-c2ccnc(NCCCNS(=O)(=O)c3cccc(F)c3)n2)ccc1Cl | 19.6% |
| COc1cc(-c2nn(C(C)(C)C)cc2-c2ccnc(NCCCNS(=O)(=O)c3ccc(C)cc3)n2)ccc1Cl | 44.8% |
| O=C(CSc1nc2ccccc2c(=O)n1-c1ccc(Cl)cc1)N/N=C/c1ccc(N2CCCCC2)cc1 | 92% |
| CCCCCc1ccc(S(=O)(=O)Nc2cccc(-c3csc(NCCN4CCN(C)CC4)n3)c2)cc1 | 11.7% |
| Cc1ccc(-n2cc(/C=C/C(=O)c3ccc(O)cc3)c(-c3ccc(S(C)(=O)=O)cc3)n2)cc1 | 34.8% |
| Cn1cc(-c2cc(N)n3nc(-c4cn(C)c5ccccc45)cc3n2)c2ccccc21 | 49.8% |
| Cc1nc2ncc(-c3ccc4ncnc(NCc5ccccc5)c4c3)cc2[nH]1 | 45.2% |
| CS(=O)(=O)c1ncc(-c2ccccc2)cn1 | 97.2% |
| COc1cc(/C=C/C(=O)c2ccc(NC(=O)CSc3nnc(-c4ccc(-c5nc6ccc(Cl)cc6[nH]5)cc4)o3)cc2)cc(OC)c1OC | 85% |
| O=S(=O)(NCCCNc1nccc(-n2cnc3ccccc32)n1)c1ccc(C(F)(F)F)cc1 | 67% |
| O=C(CN1CCN(c2cc(=O)n(-c3ccccc3)c3ccccc23)CC1)Nc1nc(-c2ccc(Cl)cc2)cs1 | 29% |
| C#C[C@]1(O)CC[C@H]2[C@@H]3CC=C4c5sc(-c6ccc7c(c6)OCO7)nc5CC[C@]4(C)[C@H]3CC[C@@]21C | 8.06% (active) |
| COc1ccc(-n2c(SCc3n[nH]c(=S)o3)nc3ccc(Cl)cc3c2=O)cc1 | 111% |
| NC(N)=Nc1ccc(Oc2cccc(Nc3ccc(Br)c(C(F)(F)F)c3)c2)cc1 | 9.79% (active) |
| CN(C)CCCOc1ccc2c(c1)CN(C(=O)c1cc(C(=O)N3Cc4cccc(F)c4C3)ccc1O)C2 | 97.5% |
| CCCCCc1ccc(S(=O)(=O)Nc2cccc(-c3csc(NC(=O)CCCCCN4CCN(C)CC4)n3)c2)cc1 | 3.35% (active) |
| CCCCCc1ccc(S(=O)(=O)Nc2cc(-c3csc(NC(=O)CN4CCN(C)CC4)n3)ccc2OC)cc1 | -5.31% (active) |
| C=C(C=O)[C@@H]1CC[C@]2(COC(C)=O)CC[C@]3(C)C(CC[C@@H]4[C@@]5(C)CC[C@H](OC(C)=O)C(C)(C)[C@@H]5CC[C@]43C)[C@@H]12 (stereo not given in full) | -18.1% (active) |
| NS(=O)(=O)c1ccc(Nc2nc(N/N=C/c3c[nH]c4ccccc34)nc(Nc3ccccc3)n2)cc1 | 19.9% |
